Several values for one entry are separate records, joined by “and”; a condition that tells them apart may be missing. Equal entries are not always repeated. Activity calls are given as the source filed them. How the source made its calls: active means hit-call score of the fitted dose curve at least 0.9, where 1 is the maximum; inactive means score below 0.9.

Experiment [1] in a line: BSK_CASM3C_SRB: Viability Assessment in the BioMAP Diversity Plus: CASM3C Assay (AID 2283050).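 Further: total protein by SRB staining as cytotoxicity measure in parallel cultures; cells exposed to compound for 24 h.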 Particulars: primary human coronary artery smooth muscle cells.
Read-out in experiment [2]: Thrombomodulin, THBD (gene 7056)
In words: BSK_CASM3C_Thrombomodulin: BioMAP Diversity Plus: CASM3C Assay for Thrombomodulin Biomarker Activity (AID 2283051).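 Further: thrombomodulin protein level measured by ELISA 24 h after dosing.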 Particulars: primary human coronary artery smooth muscle cells; actives raise or lower the signal.

Read-out in experiment [3]: Tissue Factor, F3 (gene 2152)
The experiment in a line: BSK_CASM3C_TissueFactor: BioMAP Diversity Plus: CASM3C Assay for Tissue Factor Biomarker Activity (AID 2283052).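 Further: cell surface tissue factor protein level read by ELISA.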 Particulars: primary human coronary artery smooth muscle cells; actives raise or lower the signal.

Read-out in experiment [4]: Interferon-gamma inducible Protein 10 (IP10), CXCL10 (gene 3627)
The experiment in a line: BSK_hDFCGF_IP10: BioMAP Diversity Plus: hDFCGF Assay for Interferon-gamma inducible Protein 10 (IP10) Biomarker Activity (AID 2283053). Particulars: primary human foreskin fibroblasts; actives raise or lower the signal. The gist of the method: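 ELISA read-out of IP-10 (CXCL10) from primary human skin fibroblasts, 24 h after compound addition. Gain or loss of signal versus DMSO baseline, bidirectional curve fitting.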

Read-out in experiment [5]: Urokinase-type plasminogen activator receptor (uPAR), PLAUR (gene 5329)
The experiment in a line: BSK_CASM3C_uPAR: BioMAP Diversity Plus: CASM3C Assay for Urokinase-type plasminogen activator receptor (uPAR) Biomarker Activity (AID 2283054).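 Further: cell-surface uPAR protein level quantified by ELISA.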 The settings on record: primary human coronary artery smooth muscle cells; actives raise or lower the signal.

Read-out in experiment [6]: Vascular cell adhesion molecule 1 (VCAM1), VCAM1 (gene 7412)
In words: BSK_CASM3C_VCAM1: BioMAP Diversity Plus: CASM3C Assay for Vascular cell adhesion molecule 1 (VCAM1) Biomarker Activity (AID 2283055).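 Further: VCAM-1 protein level quantified by ELISA on the cells.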 The settings on record: primary human coronary artery smooth muscle cells; actives raise or lower the signal.

Read-out in experiment [7]: Epidermal growth factor receptor (EGFR), EGFR (gene 1956)
In words: BSK_hDFCGF_EGFR: BioMAP Diversity Plus: hDFCGF Assay for Epidermal growth factor receptor (EGFR) Biomarker Activity (AID 2283057). The settings on record: primary human foreskin fibroblasts; actives raise or lower the signal. The gist of the method: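 ELISA readout of EGFR on human dermal fibroblasts (primary foreskin cells), 24 h post-dosing; bidirectional curve fit vs DMSO baseline, gain or loss of signal scored.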

Read-out in experiment [8]: Interleukin-8 (IL8), CXCL8 (gene 3576)
In words: BSK_hDFCGF_IL8: BioMAP Diversity Plus: hDFCGF Assay for Interleukin-8 (IL8) Biomarker Activity (AID 2283058). The settings on record: primary human foreskin fibroblasts; actives raise or lower the signal. An outline of the steps:
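Cells used are human skin primary fibroblasts. Chemical is added, cultures run 24 h, then IL-8 is quantified by ELISA, and gain or loss versus DMSO control is fitted in both directions.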

The nature of experiment [9]: BSK_hDFCGF_Proliferation: Cell Proliferation Assessment in the BioMAP Diversity Plus: hDFCGF Assay (AID 2283059).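 Further: curves fitted for both rise and fall of signal versus DMSO baseline.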 Particulars: primary human foreskin fibroblasts. The gist of the method:
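Primary human foreskin fibroblasts, sub-confluent; […]; 10% TCA fix, 0.1% SRB stain, A560 total protein. Gain/loss fitted bidirectionally vs DMSO control.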

Read-out in experiment [10]: Macrophage colony-stimulating factor (MCSF), CSF1 (gene 1435)
The experiment in a line: BSK_hDFCGF_MCSF: BioMAP Diversity Plus: hDFCGF Assay for Macrophage colony-stimulating factor (MCSF) Biomarker Activity (AID 2283060). The settings on record: primary human foreskin fibroblasts; actives raise or lower the signal. The gist of the method:
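Primary human foreskin fibroblasts dosed with chemical; 24 h later, M-CSF quantified by ELISA; curves fitted in both directions vs DMSO negative control.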

Experiment [11] can be described thus: BSK_hDFCGF_SRB: Viability Assessment in the BioMAP Diversity Plus: hDFCGF Assay (AID 2283061).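 Further: cells exposed to compound for 24 h before the read.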 The settings on record: primary human foreskin fibroblasts. An outline of the steps:
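Readout is SRB absorbance at 560 nm, reflecting total protein in parallel cultures of human foreskin fibroblasts harvested 24 h after chemical dosing. Activity was fitted bidirectionally relative to DMSO.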

Read-out in experiment [12]: TIMP metallopeptidase inhibitor 1 (TIMP1), TIMP1 (gene 7076)
The experiment in a line: BSK_hDFCGF_TIMP1: BioMAP Diversity Plus: hDFCGF Assay for TIMP metallopeptidase inhibitor 1 (TIMP1) Biomarker Activity (AID 2283062). The settings on record: primary human foreskin fibroblasts; actives raise or lower the signal. An outline of the steps: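 Human skin fibroblasts (primary), hDFCGF system; compound exposure 24 h; TIMP-1 by ELISA; bidirectional fit vs DMSO negative control; overt cytotoxicity by SRB in parallel wells.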

Read-out in experiment [13]: Monokine induced gamma interferon (MIG), CXCL9 (gene 4283)
In words: BSK_hDFCGF_MIG: BioMAP Diversity Plus: hDFCGF Assay for Monokine induced gamma interferon (MIG) Biomarker Activity (AID 2283063). The settings on record: primary human foreskin fibroblasts; actives raise or lower the signal. The gist of the method: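 Chemicals were added to primary human foreskin fibroblast cultures, which were sampled 24 h later. MIG levels were then quantified by ELISA and responses fitted in both directions relative to DMSO.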

Read-out in experiment [14]: Matrix Metallopeptidase 1 (MMP1), MMP1 (gene 4312)
In words: BSK_hDFCGF_MMP1: BioMAP Diversity Plus: hDFCGF Assay for Matrix Metallopeptidase 1 (MMP1) Biomarker Activity (AID 2283064). Particulars: primary human foreskin fibroblasts; actives raise or lower the signal. An outline of the steps:
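ELISA read-out of MMP1 from human foreskin fibroblasts (primary skin cells), 24 h post-dose. Gain or loss of signal was fitted bidirectionally versus DMSO negative control; cytotoxicity was checked by SRB in parallel cultures.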

Read-out in experiment [15]: Vascular cell adhesion molecule 1 (VCAM1), VCAM1 (gene 7412)
The experiment in a line: BSK_hDFCGF_VCAM1: BioMAP Diversity Plus: hDFCGF Assay for Vascular cell adhesion molecule 1 (VCAM1) Biomarker Activity (AID 2283065).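 On AC50: VCAM-1 protein level quantified by ELISA after 24 h chemical exposure.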 Particulars: primary human foreskin fibroblasts; actives raise or lower the signal. An outline of the steps: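 Human foreskin fibroblast primary cells, chemical exposure 24 h; VCAM-1 by ELISA; bidirectional fit, DMSO = negative control/baseline.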

Read-out in experiment [16]: Plasminogen activator inhibitor-1 (PAI1), SERPINE1 (gene 5054)
The experiment in a line: BSK_hDFCGF_PAI1: BioMAP Diversity Plus: hDFCGF Assay for Plasminogen activator inhibitor-1 (PAI1) Biomarker Activity (AID 2283066). The settings on record: primary human foreskin fibroblasts; actives raise or lower the signal. The gist of the method:
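ELISA readout of PAI-1 from primary human skin fibroblast cultures, 24 h after compound addition. Gain or loss of signal was fitted bidirectionally against DMSO baseline.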

Read-out in experiment [17]: Interferon-gamma inducible Protein 10 (IP10), CXCL10 (gene 3627)
The experiment in a line: BSK_KF3CT_IP10: BioMAP Diversity Plus: KF3CT Assay for Interferon-gamma inducible Protein 10 (IP10) Biomarker Activity (AID 2283068). Particulars: primary human keratinocytes with fibroblasts; actives raise or lower the signal. The gist of the method:
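In a primary skin co-culture of keratinocytes and fibroblasts, IP-10 is quantified by ELISA at 24 h after dosing. SRB staining of parallel wells monitors overt toxicity. Curves are fitted both directions against DMSO.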

Read-out in experiment [18]: Interleukin-1 alpha (IL1a), IL1A (gene 3552)
The experiment in a line: BSK_KF3CT_IL1a: BioMAP Diversity Plus: KF3CT Assay for Interleukin-1 alpha (IL1a) Biomarker Activity (AID 2283070). Particulars: primary human keratinocytes with fibroblasts; actives raise or lower the signal. An outline of the steps:
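Primary skin co-culture (keratinocytes, foreskin fibroblasts), 24 h exposure; ELISA for IL-1a; bidirectional curve fit vs DMSO.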

Read-out in experiment [19]: TIMP metallopeptidase inhibitor 2 (TIMP2), TIMP2 (gene 7077)
The experiment in a line: BSK_KF3CT_TIMP2: BioMAP Diversity Plus: KF3CT Assay for TIMP metallopeptidase inhibitor 2 (TIMP2) Biomarker Activity (AID 2283071). The settings on record: primary human keratinocytes with fibroblasts; actives raise or lower the signal. An outline of the steps:
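ELISA readout of TIMP-2 in keratinocyte plus foreskin fibroblast co-cultures (human skin primary cells), 24 h post-dose. Gain or loss of signal fitted relative to DMSO.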

Read-out in experiment [20]: urokinase plasminogen activator (uPA), PLAU (gene 5328)
The experiment in a line: BSK_KF3CT_uPA: BioMAP Diversity Plus: KF3CT Assay for urokinase plasminogen activator (uPA) Biomarker Activity (AID 2283075). Particulars: primary human keratinocytes with fibroblasts; actives raise or lower the signal. An outline of the steps: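 Skin co-culture (keratinocytes + foreskin fibroblasts), human primary; 24 h post-dose; uPA by ELISA; gain/loss fit vs DMSO baseline.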

Regarding `Oc1ccc(C2(c3ccc(O)cc3)c3ccccc3-c3ccccc32)cc1`, the half-maximal activity concentration (AC50) in experiment [1] was 20 µM (active); in experiment [2] it was 1.93 µM (active) and 20 µM (active); in experiment [3], 178 nM (active) and 3.97 µM (active); in experiment [4], 2.87 µM (active) and 2.53 µM (active); in experiment [5], 20 µM (active) and 25.7 µM (active); in [6], 3.97 µM (active). The AC50 in experiment [8] is 6.24 µM (active) and 5.65 µM (active); in experiment [9], 1.12 µM (active) and 927 nM (active); in experiment [10], 2.26 µM (active) and 2.51 µM (active); in [12] it was 1.47 µM (active) and 1.56 µM (active); in [13] it was 3.38 µM (active) and 2.61 µM (active); in experiment [14], 3.97 µM (active) and 2.03 µM (active). Moreover, the AC50 was 1.61 µM (active) and 1.41 µM (active) in experiment [15]; 728 nM (active) and 803 nM (active) in experiment [16]; 6.03 µM (active) and 7.32 µM (active) in experiment [17]; 8.68 µM (active) and 6.35 µM (active) in experiment [18]; 5.37 µM (active) and 5.43 µM (active) in experiment [19]; 8.33 µM (active) and 9.87 µM (active) in [20]. The outcome in experiment [7] and in [11] was inactive.
In the case of `O=c1[nH]c(Cl)c(Cl)cc1Cl`, the result in experiment [1], in [2], in experiment [3], in experiment [4], in [5] and in experiment [6] was inactive. For the same compound, the outcome in experiment [7], in experiment [8], in [9], in experiment [10], in experiment [11] and in [12] was inactive. Moreover, the result in experiment [13], in [14], in experiment [15], in experiment [16], in [17] and in experiment [18] was inactive. Moreover, the outcome in [19] and in experiment [20] was inactive.
Consider `CC(C)(C)C(O)C(Oc1ccc(-c2ccccc2)cc1)n1cncn1` (stereo not given), for which the AC50 in experiment [1] was 30.5 µM (active); in [3] it was 14.4 µM (active); in [5] it was 29 µM (active); in experiment [6] it was 30.9 µM (active); in [18], 33 µM (active); in experiment [19], 20 µM (active). Further, the outcome in experiment [2], in experiment [4], in experiment [7], in experiment [8], in experiment [9] and in experiment [10] was inactive. In addition, the outcome in experiment [11], in experiment [12], in [13], in experiment [14], in experiment [15] and in [16] was inactive. Also, the outcome in [17] and in experiment [20] was inactive.
In the case of `CC(C)(c1cc(Cl)c(O)c(Cl)c1)c1cc(Cl)c(O)c(Cl)c1`, the AC50 is 31.6 µM (active) in experiment [1]; 10.9 µM (active) in experiment [3]; 11.5 µM (active) in experiment [4]; 32.5 µM (active) in [5]; 20 µM (active) in experiment [6]; 28.5 µM (active) in experiment [8]. Besides, the AC50 was 7.69 µM (active) in [9]; 12.2 µM (active) in experiment [10]; 16.5 µM (active) in experiment [11]; 11 µM (active) in experiment [12]; 14.8 µM (active) in experiment [13]; 11.1 µM (active) in experiment [14]. Also, the AC50 in experiment [15] was 10.5 µM (active); in experiment [16] it was 6.66 µM (active); in experiment [17] it was 7.37 µM (active); in experiment [18] it was 9.44 µM (active); in experiment [19], 5.51 µM (active); in experiment [20] it was 9.27 µM (active). The result in [2] and in experiment [7] was inactive.
With `CCCCCCCCCCCC#N`, the AC50 in experiment [1] is 29.3 µM (active); in [4], 28.8 µM (active); in experiment [6], 20.6 µM (active); in experiment [9], 10.1 µM (active); in [10], 28.8 µM (active); in experiment [11] it was 29.1 µM (active). Moreover, the AC50 in [12] was 33 µM (active); in [13], 29.7 µM (active); in experiment [14] it was 37.7 µM (active); in [15], 20.6 µM (active); in experiment [16], 31.8 µM (active). The result in experiment [2], in [3], in experiment [5], in [7], in experiment [8] and in [17] was inactive. Further, the outcome in experiment [18], in [19] and in [20] was inactive.

These data come from PubChem BioAssay (EPA / NIEHS).
